Assay [1] can be described thus: NCI Yeast Anticancer Drug Screen. Data for the rad50 strain (AID 155).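 Further: 0% = growth of vehicle-only cultures of the same strain.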 The conditions noted are these: S. cerevisiae rad50 strain growth inhibition, active compounds read high. The gist of the method:
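Genetically altered yeast (DNA repair pathway); compound treatment; growth inhibition vs vehicle ctrl.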

Assay [2] in a line: NCI Yeast Anticancer Drug Screen. Data for the mec2-1 strain (AID 157). The conditions noted are these: S. cerevisiae mec2-1 strain, active compounds read high. Put shortly: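 Using mec2-1 yeast: add compound, measure growth, express inhibition versus vehicle-treated cultures.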
A short description of assay [3]: NCI Yeast Anticancer Drug Screen. Data for the sgs1 mgt1 strain (AID 161).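 Further: 0% = growth of cultures given vehicle only.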 The conditions noted are these: S. cerevisiae sgs1 mgt1 strain, active compounds read high. Put shortly:
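Yeast cells carrying a defined DNA-repair defect were exposed to test compounds. Growth inhibition was measured relative to vehicle-treated controls.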

A short description of assay [4]: NCI Yeast Anticancer Drug Screen. Data for the cln2 rad14 strain (AID 165).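 Further: 0% = growth equal to vehicle treated cultures.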 The conditions noted are these: S. cerevisiae cln2 rad14 strain, active compounds read high. Put shortly: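 Yeast strain cln2 rad14, bearing defects in cell cycle control and DNA repair, serves as the test system; values reflect growth inhibition compared with vehicle.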
Assay [5] is described as follows: NCI Yeast Anticancer Drug Screen. Data for the bub3 strain (AID 167). The conditions noted are these: S. cerevisiae bub3 mutant strain, active compounds read high. Put shortly:
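Yeast carrying a defined mutation is treated with each compound, and growth is compared with that of vehicle-exposed cells to give inhibition.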

Assay [6] can be described thus: NCI Yeast Anticancer Drug Screen. Data for the mlh1 rad18 strain (AID 175). The conditions noted are these: S. cerevisiae mlh1 rad18 strain growth inhibition, active compounds read high. Put shortly:
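Steps: expose repair-defective yeast to compound; measure growth; express inhibition against vehicle-treated controls.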

Where [7] appears, read: at 5.0 µM (retest, dose inferred, filed as 0.5).
Where [8] appears, read: at 50.0 µM (retest, dose inferred, filed as 5.0).

Molecules are shown by their SMILES. About 79,000 compounds went through this panel and 15% of them were active in at least one assay; those are over-represented in the sample as a whole. Values without a mark were called inactive. The source made the active and inactive calls. No stated cut-off is given here; in the data, active means growth inhibition above about 70%; inactive means the rest.

`Cc1cc(N(CCOS(C)(=O)=O)CCOS(C)(=O)=O)ccc1C=Nc1ccc(-c2csc(-c3ccc(Br)cc3)n2)cc1`: the growth inhibition in assay [1] (setting [7]) is 49%; in assay [1] (setting [8]), 91% (active); in assay [1] (at 50.0 µM) it was 95.5% (active); in assay [2] (setting [7]), 47%; in assay [2] (setting [8]) it was 95% (active); in assay [2] (at 50.0 µM), 94.2% (active). The growth inhibition in assay [3] (setting [7]) is 48%; in assay [3] (setting [8]), 95% (active); in assay [3] (at 50.0 µM) it was 81.9% (active); in assay [4] (setting [7]), 37%; in assay [4] (setting [8]) it was 88% (active); in assay [4] (at 50.0 µM) it was 89.5% (active). In addition, the growth inhibition in assay [5] (setting [7]) is 11%; in assay [5] (setting [8]), 85% (active); in assay [5] (at 50.0 µM), 76.9% (active); in assay [6] (setting [7]) it was 88% (active); in assay [6] (setting [8]) it was 96% (active); in assay [6] (at 50.0 µM) it was 96.7% (active).
Consider `N#CC(C(=O)C(=O)Nc1cccc(C(F)(F)F)c1)c1ccccc1` (stereo unspecified), for which the growth inhibition in assay [1] (setting [7]) is -23%; in assay [1] (setting [8]), 90% (active); in assay [1] (at 50.0 µM), -23.1%; in assay [2] (setting [7]), -12%; in assay [2] (setting [8]), 76% (active); in assay [2] (at 50.0 µM), 10.2%. For the same compound, the growth inhibition was -19% in assay [3] (setting [7]); 75% (active) in assay [3] (setting [8]); 16.6% in assay [3] (at 50.0 µM); -9% in assay [4] (setting [7]); 90% (active) in assay [4] (setting [8]); -20.7% in assay [4] (at 50.0 µM). For the same compound, the growth inhibition in assay [5] (setting [7]) was -10%; in assay [5] (setting [8]), 94% (active); in assay [5] (at 50.0 µM) it was 6.55%; in assay [6] (setting [7]), 34%; in assay [6] (setting [8]), 83% (active); in assay [6] (at 50.0 µM), 12.7%.
Regarding `CCCCCCCN1C(=O)c2ccccc2S1(=O)=O`, the growth inhibition in assay [1] (setting [7]) is -2%; in assay [1] (setting [8]) it was 95% (active); in assay [1] (at 50.0 µM), 95.1% (active); in assay [2] (setting [7]), -12%; in assay [2] (setting [8]), 76% (active); in assay [2] (at 50.0 µM), 87.3% (active). Further, the growth inhibition in assay [3] (setting [7]) is 12%; in assay [3] (setting [8]), 94% (active); in assay [3] (at 50.0 µM) it was 86.2% (active); in assay [4] (setting [7]), -4%; in assay [4] (setting [8]), 73% (active); in assay [4] (at 50.0 µM), 43%. Besides, the growth inhibition was 14% in assay [5] (setting [7]); 89% (active) in assay [5] (setting [8]); 93.5% (active) in assay [5] (at 50.0 µM); 39% in assay [6] (setting [7]); 96% (active) in assay [6] (setting [8]); 84.8% (active) in assay [6] (at 50.0 µM).
Regarding `CCCCCCCCCCC[n+]1ccc(C#N)cc1`, the growth inhibition in assay [1] (setting [7]) was -6%; in assay [1] (setting [8]), 64%; in assay [1] (at 50.0 µM), 91.8% (active); in assay [2] (setting [7]), 10%; in assay [2] (setting [8]), 84% (active); in assay [2] (at 50.0 µM), 57.7%. In addition, the growth inhibition in assay [3] (setting [7]) was 14%; in assay [3] (setting [8]), 91% (active); in assay [3] (at 50.0 µM), 92.5% (active); in assay [4] (setting [7]), 16%; in assay [4] (setting [8]) it was 56%; in assay [4] (at 50.0 µM), 76.8% (active). In addition, the growth inhibition was -5% in assay [5] (setting [7]); 75% (active) in assay [5] (setting [8]); 77.6% (active) in assay [5] (at 50.0 µM); 10% in assay [6] (setting [7]); 76% (active) in assay [6] (setting [8]); 91.6% (active) in assay [6] (at 50.0 µM).
With `OC1c2cc(Cl)cc(Cl)c2OC2(N3CCCC3)CCCCC12` (stereo unspecified), the growth inhibition in assay [1] (setting [7]) is 62%; in assay [1] (setting [8]), 94% (active); in assay [1] (at 50.0 µM), 81.5% (active); in assay [2] (setting [7]), 37%; in assay [2] (setting [8]), 87% (active); in assay [2] (at 50.0 µM), 46.1%. Besides, the growth inhibition was 44% in assay [3] (setting [7]); 87% (active) in assay [3] (setting [8]); 82% (active) in assay [3] (at 50.0 µM); 34% in assay [4] (setting [7]); 47% in assay [4] (setting [8]); 19.1% in assay [4] (at 50.0 µM). Moreover, the growth inhibition in assay [5] (setting [7]) is 51%; in assay [5] (setting [8]) it was 96% (active); in assay [5] (at 50.0 µM), 73.3% (active); in assay [6] (setting [7]) it was 61%; in assay [6] (setting [8]), 96% (active); in assay [6] (at 50.0 µM) it was 73.6% (active).
Take `O=C(O)c1cccc(S(=O)(=O)NN2C(=O)CSC2c2c(O)ccc3ccccc23)c1` (stereo unspecified): the growth inhibition in assay [1] (setting [7]) was -11%; in assay [1] (setting [8]), 50%; in assay [1] (at 50.0 µM), 61.9%; in assay [2] (setting [7]) it was 0%; in assay [2] (setting [8]), 50%; in assay [2] (at 50.0 µM), 61%. In addition, the growth inhibition is 2% in assay [3] (setting [7]); 80% (active) in assay [3] (setting [8]); 91.7% (active) in assay [3] (at 50.0 µM); -4% in assay [4] (setting [7]); 57% in assay [4] (setting [8]); 36.9% in assay [4] (at 50.0 µM). Besides, the growth inhibition in assay [5] (setting [7]) is 6%; in assay [5] (setting [8]), 86% (active); in assay [5] (at 50.0 µM), 83.5% (active); in assay [6] (setting [7]), -15%; in assay [6] (setting [8]), 82% (active); in assay [6] (at 50.0 µM) it was 95.2% (active).
For the compound `S=c1sc2nc(Cl)nc(Cl)c2s1`, the growth inhibition in assay [1] (setting [7]) is 99% (active); in assay [1] (setting [8]) it was 99% (active); in assay [1] (at 50.0 µM), 87.1% (active); in assay [2] (setting [7]), 100% (active); in assay [2] (setting [8]), 99% (active); in assay [2] (at 50.0 µM) it was 88.3% (active). The growth inhibition in assay [3] (setting [7]) was 100% (active); in assay [3] (setting [8]), 99% (active); in assay [3] (at 50.0 µM), 89.5% (active); in assay [4] (setting [7]), 97% (active); in assay [4] (setting [8]), 99% (active); in assay [4] (at 50.0 µM), 89.5% (active). Also, the growth inhibition in assay [5] (setting [7]) was 100% (active); in assay [5] (setting [8]) it was 100% (active); in assay [5] (at 50.0 µM), 87.4% (active); in assay [6] (setting [7]), 99% (active); in assay [6] (setting [8]), 98% (active); in assay [6] (at 50.0 µM) it was 89.3% (active).

For the origin of these results see PubChem BioAssay (NCI).
